In the supplement of paper PMC3334620:
The full ranking holds about 33,000 sequences; the median of “E-score (-0.5 to 0.5)” is about -0.01, and the highest 2% start at about 0.26. The full list was thinned out, with the highest values kept by preference.

What follows are sequences tested against Ste12 (UniProt P13574) (assay: PBM E-score (8-mer binding enrichment) (E-score (-0.5 to 0.5)); higher = stronger / more preferred TF binding). Settings: protein concentration: 200 nM; construct: GST-DNA-binding domain.
Procedure, shortened: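 The E-score, a modified Wilcoxon-Mann-Whitney statistic, was computed by the Universal PBM Analysis Suite for every ungapped eight-base word pooled with its reverse complement. Scans behind it were normalised with masliner after bound GST-tagged yeast transcription factors were detected with fluorescent anti-GST. The proteins, at about 100-200 nM, had been applied to universal all-10-mer Agilent arrays made double-stranded by primer extension.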

Chain of UniProt P13574 (P13574 whole entry, the tested form may be a part): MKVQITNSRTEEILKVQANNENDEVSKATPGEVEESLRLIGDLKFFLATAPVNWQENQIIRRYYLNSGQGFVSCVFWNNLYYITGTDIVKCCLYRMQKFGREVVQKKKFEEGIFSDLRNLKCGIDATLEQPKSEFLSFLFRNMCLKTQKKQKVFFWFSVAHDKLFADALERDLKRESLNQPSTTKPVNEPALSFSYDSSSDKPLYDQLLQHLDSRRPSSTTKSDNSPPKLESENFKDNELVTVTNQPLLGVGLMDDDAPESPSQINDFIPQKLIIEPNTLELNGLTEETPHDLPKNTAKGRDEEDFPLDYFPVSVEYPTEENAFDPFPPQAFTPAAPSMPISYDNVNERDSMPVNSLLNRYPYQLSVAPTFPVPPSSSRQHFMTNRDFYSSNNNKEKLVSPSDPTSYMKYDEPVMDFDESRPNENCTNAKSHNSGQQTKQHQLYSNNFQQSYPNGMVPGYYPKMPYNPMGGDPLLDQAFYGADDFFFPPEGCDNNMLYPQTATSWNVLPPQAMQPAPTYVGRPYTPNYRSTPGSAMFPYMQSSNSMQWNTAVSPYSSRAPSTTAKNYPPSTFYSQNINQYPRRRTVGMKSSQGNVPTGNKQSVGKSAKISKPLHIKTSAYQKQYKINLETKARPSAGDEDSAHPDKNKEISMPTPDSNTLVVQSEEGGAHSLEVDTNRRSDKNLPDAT

Row | Sequence | PBM E-score
1 | AACTCATG | 0.129
2 | ACGTTTAA | 0.0563
3 | GGGGTGAA | 0.0185
4 | ACTATAAC | -0.0368
5 | ACAGTTGC | -0.0387
6 | AAACATGT | 0.301
7 | ACCACCCC | 0.0858
8 | GGGTTTAA | 0.215
9 | ACGTGAAC | -0.226
10 | GAAATTAA | 0.294
11 | AATATTAT | 0.24
12 | GCGTTTGA | 0.0907
13 | AATCTAGG | 0.0839
14 | ACCCAAAG | -0.0486
15 | CGGTAACG | -0.141
16 | CACCCTCC | 0.213
17 | AAATTAAA | 0.206
18 | ACAACTCG | 0.0864
19 | CGTTTTTA | 0.165
20 | GTGAAAAA | 0.232
21 | GCGTTTAC | -0.0566
22 | TAACATAA | 0.275
23 | GAATAATA | 0.286
24 | GGAAAACA | 0.177
25 | CTGGGGTA | -0.145

Row | Sequence | PBM E-score
26 | ATTCGAAT | 0.268
27 | ACGCCACG | -0.182
28 | ACGTTTTA | 0.295
29 | CCTCCCCA | 0.329
30 | AAATCTGG | 0.21
31 | GCGCACCC | -0.0102
32 | AACTCGCC | -0.0534
33 | ATACATAT | 0.294
34 | AGGGTGGG | 0.35
35 | GAGTTGGA | 0.0912
36 | AATTTAAA | 0.269
37 | CATATATA | 0.283
38 | CTGTAATA | 0.119
39 | AGCGATCG | 0.00873
40 | GGAACTAC | -0.105
41 | GCGGGGTA | 0.143
42 | CCACTGAC | -0.126
43 | GGTGAACC | -0.00551
44 | CATGGTTC | 0.19
45 | TTAATTAA | 0.245
46 | ATATAAAA | 0.307
47 | GATAAACA | 0.096
48 | ACCGGTGC | -0.0741
49 | ACGCGAGC | -0.151
50 | GAACAAAC | 0.181

Row | Sequence | PBM E-score
51 | GGTATACA | -0.0232
52 | ATGTAAAA | 0.349
53 | CTAGATTA | -0.0366
54 | AAGTTTCC | 0.11
55 | AAAAGTAA | 0.287
56 | GTATAAAA | 0.241
57 | GAGCGTGA | -0.0254
58 | ACCTTTGA | 0.0506
59 | CCTTTAAA | 0.0788
60 | CGGCTAAG | 0.0459
61 | AAGTATGC | -0.197
62 | GTGATCGA | 0.161
63 | TACAACTA | 0.268
64 | AAAACGGA | 0.273
65 | GGTTTTTA | 0.166
66 | AAGAAAAA | 0.158
67 | TAATGAAA | 0.155
68 | GCTCAGCA | -0.0833
69 | AAGCTCAG | -0.179
70 | AGAATATA | 0.0722
71 | AGTCAGTG | -0.0387
72 | AAAAATAG | 0.24
73 | CAAACGAA | 0.101
74 | GTGTATCA | 0.301
75 | ATATGCTC | 0.0529

Row | Sequence | PBM E-score
76 | GAATATAA | 0.161
77 | TCGAGCGA | -0.0486
78 | AACGAAAC | 0.314
79 | TAATAATA | 0.181
80 | CGCTGAAA | 0.251
81 | GGGTGGGA | 0.319
82 | CCTCTAGA | -0.134
83 | AAAAAATT | 0.197
84 | TTACCGAA | 0.276
85 | CACACCCG | 0.0642
86 | CATTCATC | 0.125
87 | CGCAAACA | 0.053
88 | CGAGCGCA | 0.0982
89 | GATATTGC | 0.0418
90 | ATATAAAC | 0.161
91 | AAACGTTG | 0.111
92 | GCCCCTCA | 0.0515
93 | CATAGCGG | -0.207
94 | CTTTAGTC | -0.0859
95 | CAACATCA | 0.0676
96 | CAGGTCCC | -0.104
97 | AGAAACCA | 0.194
98 | CCATGCCC | -0.0778
99 | CCATTTTA | 0.267
100 | GGGTTTTA | 0.217

Row | Sequence | PBM E-score
101 | GCGTTACA | 0.139
102 | AAAAAACC | 0.234
103 | CATTTTAC | 0.254
104 | AATGAAGA | 0.304
105 | GGGTTTGA | 0.18
106 | GAACCCAA | -0.0682
107 | GTGTAACA | 0.319
108 | GACCTCAC | -0.15
109 | CCCTGTTA | 0.279
110 | ACAAAATC | 0.291
111 | CTCTTTAC | 0.0191
112 | CGCAAGGC | 0.049
113 | TGCATACA | -0.139
114 | CAAACTTC | 0.124
115 | AGCCTCGC | -0.155
116 | CGGTTTCC | 0.1
117 | CTCCAAAA | 0.183
118 | GGCGAGGA | -0.178
119 | CATTTAAC | 0.212
120 | AGATGAAA | 0.39
121 | AATTTTAC | 0.251
122 | CAGTGAAA | 0.197
123 | CTTCGCTC | -0.224
124 | CTTTGATA | 0.179
125 | GTGTTTGA | 0.301

Row | Sequence | PBM E-score
126 | ATTTGATA | 0.258
127 | AAGTTGCA | -0.0946
128 | AGGTTTCG | 0.144
129 | AAGGTCCC | -0.279
130 | AAGGGAGG | -0.0233
131 | CAATTAGA | 0.102
132 | GGTCCAGA | -0.0878
133 | GTTCACCA | -0.0697
134 | TGTACTAA | 0.053
135 | ACTGAGCA | -0.119
136 | ACGCTGTG | -0.038
137 | GCGTCCAA | -0.13
138 | TGAAACCA | 0.438
139 | TTGTGAAA | 0.342
140 | AGAACATC | -0.0976
141 | ATTAAATG | 0.19
142 | CCCGCGAG | 0.119
143 | AAATAGAG | 0.0914
144 | CGATTCGC | 0.0897
145 | CAAAATAG | -0.0251
146 | CAAATTTA | 0.217
147 | GGCTGAAA | 0.27
148 | GATTTAAA | 0.113
149 | CTCAACGA | -0.137
150 | GGGGTGGA | 0.00832

Row | Sequence | PBM E-score
151 | CATTTCAG | 0.0948
152 | AACTCAAA | 0.266
153 | CTCACCAA | 0.284
154 | GAGATTGA | 0.0793
155 | CGATAAAA | 0.171
156 | GCATGAAA | 0.318
157 | CACCATAG | -0.041
158 | AGGGTTTC | 0.114
159 | CTAGATCA | -0.22
160 | CCGGGCAA | -0.0289
161 | AACTGAAA | 0.422
162 | GCTTTTAA | -0.0048
163 | CAAACAAA | 0.149
164 | AAAGTGCG | 0.0163
165 | ATACGGCG | 0.15
166 | AATAGGGT | 0.148
167 | CGTATGAA | 0.213
168 | ATCCGATA | 0.063
169 | CAAACGCC | 0.0326
170 | AGGTAGAG | -0.0159
171 | ACCGTTTG | -0.0273
172 | ATAGGAAA | 0.0645
